Usually AC50 stands for the concentration at which the activity in the assay is half-maximal.

Inconclusive results are not listed. Where a structure was tested more than once in an assay, its records may differ in their call. Activity calls are given as the source filed them. How the source made its calls: active means hit-call score of the fitted dose curve at least 0.9, where 1 is the maximum; inconclusive means response in the unintended direction; inactive means score below 0.9.

Data on 38 molecules can be found in PubChem BioAssay (EPA / NIEHS).

This assay in a line: TOX21_p53_BLA_p5_viability: Viability Assessment in the Tox21 HCT-116 p53 Agonism Beta-lactamase Assay, Phase 5 (AID 2283600). An excerpt: TOX21_p53_BLA_p5 is a cell-based, single-readout assay that uses HCT116, a human intestinal cell line, […] in a 1536-well plate.TOX21_p53_BLA_p5_viability is an assay readout measuring cellular ATP content and detected with CellTiter-Glo Luciferase-coupled ATP quantitation.TOX21_p53_BLA_p5_viability used a type of viability reporter where loss-of-signal activity can be used to understand changes in the cell viability. Furthermore, this assay endpoint can be referred to as a secondary readout, because this assay has produced multiple assay endpoints where this one serves a viability function. To generalize the intended target to other relatable targets, this assay endpoint is annotated to the cell cycle intended target family, where the subfamily is cytotoxicity.
Thawing Method: Place 14 mL of pre-warmed thaw medium into a 15 mL of conical tub. Remove the vial of cells to be thawed from liquid nitrogen and thaw rapidly by placing at 37C in a water bath with gentle agitation for 1-2 minutes. Decontaminate the vial by wiping with 70% ethanol before opening in a biological safety cabinet. Transfer the vial contents drop-wise into 14 mL of thaw medium in a sterile 15-mL conical tub. Centrifuge cells at 900 rpm for 4 minutes and resuspend in thaw medium. Transfer contents to the T75 tissue culture flask containing Thaw Medium and place flask in a humidified 37C/5% CO2 incubator. Switch to growth medium at first passage.Propagation Method: Aspirate medium, rinse once in DPBS, add 0.25% Trypsin/EDTA and swirl to coat the cell evenly. Add an equal volume of Growth Medium to inactivate Trypsin after 2-3 minutes incubation at 37C. Centrifuge cells at 900 rpm for 4 minutes and resuspend in growth medium. Cell should be passage or fed at least twice a week.Assay Protocol: Harvest cells from culture in growth medium and resuspend in assay medium. 2.2 Dispense 4000 cells/5 uL/well into 1536-well black/clear bottom plates using a Multidrop dispenser. After the cells were incubated at 37C for 5 hours, 23 nL of compounds dissolved in DMSO were transferred to the assay plate by a PinTool resulting in a 217-fold dilution. Incubate the plates for 16 hours at 37C, 5% CO2. Add 1 uL of 6X LiveBLAzer FRET B/G (CCF4-AM) Substrate Mixture to each well using a BioRAPTR dispenser and incubate the plates at room temperature for 2 hours. Measure fluorescence intensity at 460 and 530 nm emission and 405 nm excitation by an Envision detector. Data is expressed as the ratio of 460nm/530nm emissions. Add 4 uL of Cell-titer Glo to each well using BioRAPTR and incubate the plates at room temperature for […]. For cell viability readout that measures cytotoxicity, 4 ul/well of CellTiter-Glo reagent was added into the assay plates using a Flying Reagent Dispenser. After 30 min incubation at room temperature, the luminescence intensity in the plates was measured using a ViewLux plate reader.
For the molecule `CC(C)(Cl)[N+](=O)[O-]`, the molecule was classed as inactive.
Consider `COC1=CC=C2[C@H]3Cc4ccc(OC)c5c4[C@@]2(CCN3C)[C@H]1O5`, for which the call was inactive.
For the molecule `Cc1cc(C)cc(C(=O)OC2C[C@H]3CC[C@@H](C2)N3C)c1` (stereo not given in full), the result was inactive.
As to `c1ccc(OCC2CO2)cc1` (stereo not given), the molecule was called inactive.
On to `COc1ccc(CO)cc1`, for which the result was inactive.
On the same count and under the same terms, under `CCN(CC)Cc1nccn1-c1ccc([N+](=O)[O-])cc1C(=O)c1ccccc1Cl` stands “inactive”.
With `C[C@H](N)[C@H](O)c1ccc(O)c(O)c1`, the molecule was classed as inactive.
As to `NP(N)(=O)NC(=O)c1ccc(F)cc1`, the result was inactive.
The same measure, in the same setting: in the case of `O=[N+]([O-])C(Br)Br` it was “inactive”.
Same read-out and setting: in the case of `CC(C)[C@@]1(NC(=O)[C@@H]2C[C@@H]3c4cccc5[nH]cc(c45)C[C@H]3N(C)C2)O[C@@]2(O)[C@@H]3CCCN3C(=O)[C@H](Cc3ccccc3)N2C1=O` it was “inactive”; in that of `C=CCOC(C)=O`, “inactive”.
With `O=C(NCc1cccnc1)Nc1ccc([N+](=O)[O-])cc1`, the molecule was called inactive.
Still for that read-out and setting: under `CC(=O)C(Cl)(Cl)Cl` stands “inactive”; under `c1ccc2cc3c(cc2c1)-c1cccc2cccc-3c12`, “inactive”.
Take `CCOP(=O)(O)OCC` (tested in a mixture with another compound): the molecule was classed as inactive and the AC50 was 85.2 µM (active).
For the molecule `CCCCCl`, the molecule was called inactive.
The same measure, in the same setting: under `CCOC(=O)CBr` stands “inactive”.
On to `N#CC(C#N)=Cc1ccc(O)c(O)c1`, for which the molecule was classed as inactive.
Take `Cc1ccccc1-n1c(CF)nc2ccc(N)cc2c1=O`: the call was inactive.
Take `N#CC(Cl)Cl`: the molecule was called inactive.
Regarding `C[C@@H](Cc1ccccc1)N(C)C`, the outcome was inactive.
Same read-out and setting: under `O=C(Cl)CCl` stands “inactive”.
Same read-out and setting: in the case of `BrC(Br)Br` it was “inactive”.
As to `O=C(N[C@@H]1N=C(c2ccccc2F)c2cccc3c2N(CC3)C1=O)c1cc2ccccc2[nH]1`, the outcome was inactive.
On the same count and under the same terms, under `O=NN1CCCCC1` stands “inactive”; under `CNC(=O)OCC[N+](C)(C)C`, “inactive”; under `O=C(O)/C=C/C(=O)O`, “inactive”.
`CC1CCC(C(C)C)C(OC(=O)c2ccccc2N)C1` (stereo not given): the molecule was called inactive and the AC50 was 31.7 µM (active).
Turning to `C=CCOCC1CO1` (stereo not given), the result was inactive.
For `CCCSC(=O)Cl`, the call was inactive.
On the same count and under the same terms, in the case of `O=[N+]([O-])O.O=[N+]([O-])O.[Cd]` it was “inactive”; in that of `O=C(Cl)/C=C/C(=O)Cl`, “inactive”.
On the same count and under the same terms, under `O=C(C[C@@H]1NCCC[C@H]1O)Cn1cnc2cc(Br)c(Cl)cc2c1=O` stands “inactive”.
Consider `C[C@]12CC[C@H](O)C[C@H]1CC[C@@H]1[C@@H]2CC[C@]2(C)[C@@H](c3ccc(=O)oc3)C[C@H]3O[C@]132`, for which the AC50 is 1.04 µM (active).
For `Oc1ccc(Cl)c(Cl)c1Cl`, the molecule was called inactive.
On the same count and under the same terms, under `N[C@@H](Cc1ccc(N(CCCl)CCCl)cc1)C(=O)O` stands “inactive”; under `Oc1cc(Cl)c(Cl)c(Cl)c1Cl`, “inactive”; under `O=c1oc2ccccc2c(O)c1Cc1c(O)c2ccccc2oc1=O`, “inactive”.
